The text below walks through data of paper PMC5700166.

Common to all, as to assay: protein-binding microarray (PBM); PBM: ~300 nM protein, 6 mM HEPES pH 7.8, 80 mM KCl, 0.5 mM EDTA, 0.5 mM EGTA, 6% glycerol, 35 ng/ul poly-dIdC, 1% milk, 1 h, room temperature; Ap Aiptasia and Nv Nematostella (sea anemones) / Co Capsaspora / Aq Amphimedon (sponge) / Dm Drosophila / Hu human; RHD is the Rel homology domain; high values mean tight binding
Common to all, as to details: dsDNA, one strand shown

The target of one test is T1, GST-Ap-NF-kB RHD (Exaiptasia pallida (Aiptasia), UniProt A0A913YAJ5 2-422).
T1 sequence: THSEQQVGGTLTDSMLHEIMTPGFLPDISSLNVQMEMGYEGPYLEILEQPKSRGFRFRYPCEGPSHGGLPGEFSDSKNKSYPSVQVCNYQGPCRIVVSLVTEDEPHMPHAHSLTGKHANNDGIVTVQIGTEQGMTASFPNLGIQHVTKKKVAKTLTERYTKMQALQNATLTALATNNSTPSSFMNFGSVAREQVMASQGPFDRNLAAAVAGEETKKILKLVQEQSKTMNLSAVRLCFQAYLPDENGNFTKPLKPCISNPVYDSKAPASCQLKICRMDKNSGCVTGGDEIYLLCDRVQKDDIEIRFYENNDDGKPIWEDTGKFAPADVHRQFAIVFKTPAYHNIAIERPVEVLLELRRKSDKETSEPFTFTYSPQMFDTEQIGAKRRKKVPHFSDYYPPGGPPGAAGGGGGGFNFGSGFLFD

Test [1] concerns the target T2, GST-Nv-NF-kB (Cys allele) (Nematostella vectensis, UniProt E5G601 2-411).
T2 sequence: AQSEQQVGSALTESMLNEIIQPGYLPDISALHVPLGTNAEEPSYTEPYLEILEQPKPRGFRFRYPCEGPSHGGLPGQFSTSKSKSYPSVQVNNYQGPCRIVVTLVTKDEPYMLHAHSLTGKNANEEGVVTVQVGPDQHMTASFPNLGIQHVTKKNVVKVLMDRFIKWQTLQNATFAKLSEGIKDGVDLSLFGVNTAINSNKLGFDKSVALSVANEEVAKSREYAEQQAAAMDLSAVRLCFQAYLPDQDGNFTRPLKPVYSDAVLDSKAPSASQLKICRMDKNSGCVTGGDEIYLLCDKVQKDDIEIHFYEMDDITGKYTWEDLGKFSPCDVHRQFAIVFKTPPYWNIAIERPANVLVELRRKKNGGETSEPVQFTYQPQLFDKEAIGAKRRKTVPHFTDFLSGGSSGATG

The target of test [2] is T3, GST-Nv-NF-kB (Ser allele) (Nematostella vectensis, UniProt A7UNT2 2-411).
T3 sequence: T2 sequence with Q21R, C66S, S207N, E215Q, V217A, E225K, A268E, D399E

Another test deals with T4, GST-Dm-Relish (Drosophila melanogaster, UniProt Q94527 99-473).
T4 sequence: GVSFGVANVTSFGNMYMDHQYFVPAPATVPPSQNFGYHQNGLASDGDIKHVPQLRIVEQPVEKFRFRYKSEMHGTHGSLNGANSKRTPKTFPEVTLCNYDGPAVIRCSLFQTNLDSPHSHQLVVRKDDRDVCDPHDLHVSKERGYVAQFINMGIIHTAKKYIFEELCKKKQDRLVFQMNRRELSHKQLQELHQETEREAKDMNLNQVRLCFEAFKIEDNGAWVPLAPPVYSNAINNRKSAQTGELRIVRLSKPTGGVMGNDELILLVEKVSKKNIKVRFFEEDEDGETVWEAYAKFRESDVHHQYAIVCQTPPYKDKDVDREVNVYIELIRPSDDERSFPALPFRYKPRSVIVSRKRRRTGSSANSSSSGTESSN

The next test has as its target T5, GST-Aq-NF-kB (Amphimedon queenslandica, UniProt A9Y5G7 2-389).
T5 sequence: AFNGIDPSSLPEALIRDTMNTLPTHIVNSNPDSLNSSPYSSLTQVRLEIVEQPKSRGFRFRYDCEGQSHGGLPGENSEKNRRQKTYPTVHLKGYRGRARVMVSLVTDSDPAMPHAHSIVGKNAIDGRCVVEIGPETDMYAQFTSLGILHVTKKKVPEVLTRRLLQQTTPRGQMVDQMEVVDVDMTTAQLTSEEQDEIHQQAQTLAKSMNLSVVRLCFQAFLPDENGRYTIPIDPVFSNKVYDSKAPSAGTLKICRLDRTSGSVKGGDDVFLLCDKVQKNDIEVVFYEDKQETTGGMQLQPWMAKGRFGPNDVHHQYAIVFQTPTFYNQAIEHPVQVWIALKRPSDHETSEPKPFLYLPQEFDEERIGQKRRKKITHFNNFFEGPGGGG

The next test deals with GST-Hu-p50 (Homo sapiens, UniProt P19838 7-356).
Chain of GST-Hu-p50 (P19838 7-356): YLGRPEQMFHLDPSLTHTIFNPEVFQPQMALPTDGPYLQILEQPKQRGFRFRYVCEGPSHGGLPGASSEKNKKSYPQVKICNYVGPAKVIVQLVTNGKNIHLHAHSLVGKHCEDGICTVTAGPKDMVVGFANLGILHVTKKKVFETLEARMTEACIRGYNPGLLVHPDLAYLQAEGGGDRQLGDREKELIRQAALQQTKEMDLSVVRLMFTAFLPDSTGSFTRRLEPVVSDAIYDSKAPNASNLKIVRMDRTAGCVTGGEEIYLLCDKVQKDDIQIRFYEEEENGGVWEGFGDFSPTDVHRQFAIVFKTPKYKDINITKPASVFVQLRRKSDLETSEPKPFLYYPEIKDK
In a further test the target is T6, GST-Co-NF-kB (Capsaspora owczarzaki, UniProt F1ARL5 200-546).
T6 sequence: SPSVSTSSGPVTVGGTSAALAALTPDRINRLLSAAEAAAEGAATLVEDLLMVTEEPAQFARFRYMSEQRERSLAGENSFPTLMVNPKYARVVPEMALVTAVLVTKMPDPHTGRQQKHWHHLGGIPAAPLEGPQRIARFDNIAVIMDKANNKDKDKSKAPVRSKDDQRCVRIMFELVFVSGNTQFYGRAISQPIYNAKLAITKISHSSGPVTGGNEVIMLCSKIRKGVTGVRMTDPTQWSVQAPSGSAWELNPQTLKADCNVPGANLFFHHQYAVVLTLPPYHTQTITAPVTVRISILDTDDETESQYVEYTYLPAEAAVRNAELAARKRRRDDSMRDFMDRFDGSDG

Numbering of substitutions follows the chain as printed.

“CCGATTAACATCAGGGACTTCTATGATGTTAATCGGGTCTTGATTCGCTTGACGCTGCTG”: the binding signal with GST-Ap-NF-kB RHD came to 5.47 z-score; in test [1], 6.35 z-score; in test [2], 7.05 z-score; with GST-Dm-Relish, 3.93 z-score; in the test with GST-Aq-NF-kB it was 5.24 z-score; with GST-Hu-p50, 5.28 z-score.
Regarding “CCGATTAACATCAGAAAAGTACCTGATGTTAATCGGGTCTTGATTCGCTTGACGCTGCTG”, the binding signal came out at 3.82 z-score in the test with GST-Ap-NF-kB RHD; 6.4 z-score in test [1]; 9.87 z-score in test [2]; 8.45 z-score in the test with GST-Dm-Relish; 4.69 z-score with GST-Aq-NF-kB; 6.05 z-score with GST-Hu-p50.
Regarding “CCGATTAACATCATGTATGCCCCTGATGTTAATCGGGTCTTGATTCGCTTGACGCTGCTG”, the binding signal with GST-Ap-NF-kB RHD turned out to be 1.68 z-score; in test [1] it was 1.71 z-score; with GST-Co-NF-kB, 1.24 z-score; with GST-Dm-Relish, 1.12 z-score; with GST-Aq-NF-kB, 2.51 z-score; with GST-Hu-p50 it was 1.27 z-score.
In the case of “CCGATTAACATCAAGGTGTTTCCTGATGTTAATCGGGTCTTGATTCGCTTGACGCTGCTG”, the binding signal is 1.56 z-score with GST-Ap-NF-kB RHD; 1.48 z-score in test [1]; 1.39 z-score in test [2]; 1.91 z-score with GST-Dm-Relish; 2.48 z-score with GST-Aq-NF-kB; 3.43 z-score in the test with GST-Hu-p50.
“CCGATTAACATCAAGGGGGGTTATGATGTTAATCGGGTCTTGATTCGCTTGACGCTGCTG”: the binding signal was determined as 5.81 z-score with GST-Ap-NF-kB RHD; 4.63 z-score in test [1]; 3.05 z-score in the test with GST-Co-NF-kB; 7.12 z-score in the test with GST-Dm-Relish; 5.77 z-score with GST-Aq-NF-kB; 5.59 z-score in the test with GST-Hu-p50.
On to “CCGATTAACATCAACAACCCCCCTGATGTTAATCGGGTCTTGATTCGCTTGACGCTGCTG”, for which the binding signal with GST-Ap-NF-kB RHD stood at 6.24 z-score; in test [1], 4.31 z-score; in the test with GST-Co-NF-kB, 4.22 z-score; in the test with GST-Dm-Relish, 6.01 z-score; in the test with GST-Aq-NF-kB it was 5.18 z-score; with GST-Hu-p50, 5.38 z-score.
For the sequence “CCGATTAACATCAGGAGAGTCCCTGATGTTAATCGGGTCTTGATTCGCTTGACGCTGCTG”, the binding signal with GST-Ap-NF-kB RHD was found to be 4.86 z-score; in test [1], 5.29 z-score; in test [2] it was 3.96 z-score; with GST-Dm-Relish, 3.65 z-score; in the test with GST-Aq-NF-kB, 7.1 z-score; with GST-Hu-p50, 3.89 z-score.
Take “CCGATTAACATCAGGGACATACCTGATGTTAATCGGGTCTTGATTCGCTTGACGCTGCTG”: the binding signal came to 2.52 z-score with GST-Ap-NF-kB RHD; 3.64 z-score in test [1]; 1.01 z-score in test [2]; 3.64 z-score with GST-Dm-Relish; 5.64 z-score with GST-Aq-NF-kB; 2.14 z-score with GST-Hu-p50.
Turning to “CCGATTAACATCAGGAGAGCCCCTGATGTTAATCGGGTCTTGATTCGCTTGACGCTGCTG”, the binding signal with GST-Ap-NF-kB RHD was 3.65 z-score; in test [1], 3.73 z-score; in test [2], 1.67 z-score; with GST-Dm-Relish, 2.24 z-score; with GST-Aq-NF-kB, 6.28 z-score; with GST-Hu-p50, 3.2 z-score.
“CCGATTAACATCAGGAGAGTACCTGATGTTAATCGGGTCTTGATTCGCTTGACGCTGCTG”: the binding signal with GST-Ap-NF-kB RHD stood at 1.28 z-score; in test [1], 2.32 z-score; in test [2], 3.99 z-score; with GST-Dm-Relish, 2.54 z-score; in the test with GST-Aq-NF-kB it was 3.47 z-score; in the test with GST-Hu-p50, 2.62 z-score.
In the case of “CCGATTAACATCAGAAAAATACCTGATGTTAATCGGGTCTTGATTCGCTTGACGCTGCTG”, the binding signal with GST-Ap-NF-kB RHD stood at 1.31 z-score; in test [1] it was 2.43 z-score; in test [2], 3.74 z-score; with GST-Dm-Relish, 4.9 z-score; with GST-Aq-NF-kB, 3.17 z-score; with GST-Hu-p50, 3.16 z-score.
Regarding “CCGATTAACATCACGCAAATCCCTGATGTTAATCGGGTCTTGATTCGCTTGACGCTGCTG”, the binding signal with GST-Ap-NF-kB RHD was 2.1 z-score; in test [1], 1.61 z-score; in test [2], 1.22 z-score; with GST-Dm-Relish it was 1.24 z-score; with GST-Aq-NF-kB, 2 z-score; with GST-Hu-p50, 1.33 z-score.
